Rows were chosen to be rich in hits. Some 3.3% of all compounds tested hit in one or more screens of this group.
Jurkat NFkB inh: inhibitors of the PMA/ionomycin-induced NF-kB reporter in Jurkat cells; PMA/ionomycin-induced NF-kB luciferase reporter, luminescence; inhibition, % at 4 µM; AID 435003; actives 0.53% (n = 330,000); in the data active means inhibition above about 50%
697 NFkB inh: lowers PMA/ionomycin-induced NF-kB signal in 697 B cells | 697 B-cell NF-kB luciferase reporter, 16 h | actives 0.33% (n = 330,000) | inhibition, % at 4 µM | AID 435022; in the data active means inhibition above about 35%
esBAF inh: inhibitors of esBAF chromatin remodeling in mouse ES cells; Bmi1-luciferase knock-in reporter, 24 h; 100% = twice the neutral-well signal; reporter increase, % at 12.5 µM; actives 2% (n = 350,000); AID 602393; in the data active means activation above about 40%;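 further: 0% = median of the plate's neutral control wells and 100% = double that signal; a rise in the Bmi1 reporter signal indicates esBAF inhibition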
Gli-Sufu block: Gli-Sufu pathway antagonism; Sufu-KO-LIGHT fibroblasts, Gli luciferase reporter luminescence; inhibition, % at 5 µM; actives 0.74% (n = 340,000); AID 588413;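 active means inhibition above about 55%, limit read from the data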;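 further: 0% = DMSO-treated cells and 100% = wells with medium but no cells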
SMARCA2 act: activators of SMARCA2 function; MG213 cells, MMTV-luciferase reporter, dexamethasone, overnight; activation, % at 9.1 µM; actives 1% (n = 370,000); in the data active means activation above about 7.8%;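 further: 0% = vehicle wells and 100% = reference activator wells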
Starred values were filed as active, the others as inactive; nt = no result given.

SMILES | Jurkat NFkB inh | 697 NFkB inh | esBAF inh | Gli-Sufu block | SMARCA2 act
C[C@H]1CN([C@@H](C)CO)C(=O)Cc2cc(NS(=O)(=O)c3cccs3)ccc2O[C@H]1CN(C)S(=O)(=O)c1ccccc1 | nt | nt | -7 | nt | nt
Cc1ccc(C(=O)COC(=O)c2cc(=O)[nH]c3ccccc23)cc1C | -5 | -65 | 88* | -18 | -3
CCCNC(=O)Nc1ccc2c(c1)C(=O)N(C)C[C@H](OC)[C@@H](C)CN(CCC(F)(F)F)[C@H](C)CO2 | nt | nt | -5 | nt | nt
CCCNC(=O)N1C[C@H]2[C@@H](c3ccccc31)[C@@H](CO)N2Cc1ccc(OC)cc1 | nt | nt | 8 | nt | nt
c1ccc2c(c1)oc1c(Nc3ccc4c(c3)OCO4)ncnc12 | -134 | -187 | 44* | 0 | 0
Cc1c(C(=O)N2C[C@@H](C)O[C@@H](C)C2)oc2c(F)cccc12 | -66 | -65 | 70* | 27 | 3
COc1cccc(NC(=O)N[C@@H]2CC[C@@H](CC(=O)N3CCOCC3)O[C@H]2CO)c1 | nt | nt | -1 | nt | nt
C[C@H]1CCCCO[C@H](CN(C)Cc2ccc(C(=O)O)cc2)[C@@H](C)CN([C@@H](C)CO)C(=O)c2cc(NS(=O)(=O)c3ccc(Cl)cc3)ccc2O1 | nt | nt | -6 | nt | nt
CCOc1ccccc1C(=O)NN1C(=O)C2CCCCC2C1=O (stereo not drawn) | 4 | 14 | nt | -1 | -5
CC(C)c1ccc(NC(=O)c2ccccc2NC(=O)C2CC=CCC2C(=O)O)cc1 (stereo not drawn) | -23 | -5 | 51* | 1 | 3
COc1ccc(-n2nnnc2/C=C/Nc2cc(C(F)(F)F)ccc2OC)cc1 | 8 | 25 | -4 | -1 | -2
CCOC(=O)c1c(C)[nH]c2c1cc(O)c1ccccc12 | -32 | -16 | 62* | 6 | 3
Cc1cc(NC(=O)CCC2CCCCC2)no1 | -20 | -2 | 10 | 4 | 2
CCOc1ccc(N=c2scc(-c3ccc(OC)cc3)n2CCO)cc1 | -2 | -41 | 14 | 20 | -5
CC=Cc1ccc2n(c1=O)C[C@@H]1[C@@H](CO)[C@H](C(=O)NCC3CC3)N(C(=O)CC3CC3)[C@H]21 (mixture of isomers) | nt | nt | 3 | nt | nt
CNC[C@H]1Oc2c(NC(=O)c3ccc(-c4nccs4)cc3)cccc2C(=O)N([C@H](C)CO)C[C@H]1C | nt | nt | 3 | nt | nt
CCOC(=O)c1sc(NC(=O)c2ccc3ncsc3c2)nc1C | -33 | -14 | 51* | -14 | 2
CCC(=O)c1ccc(OCc2ccccc2)c(OC)c1 | -85 | -97 | 95* | 4 | 1
COc1cc(NC(=O)COc2ccccc2[N+](=O)[O-])ccc1NC(=O)c1cccs1 | nt | nt | 50* | -38 | 1
O=C(Nc1cccnc1)c1ccc(Oc2ccccc2)cc1 | -113 | 6 | 54* | -9 | 0
O=C(CCCc1c[nH]c2ccccc12)N1CCCCCC1 | -13 | -41 | 60* | -34 | -2
Cc1c(CC(=O)N[C@H](C(=O)O)C(C)C)c(=O)oc2cc3c(cc12)CCC(C)(C)O3 | -2 | -120 | 61* | -53 | 6
CCOC(=O)c1sc(NC(=O)c2ccc(CC)s2)nc1C | -93 | -110 | 51* | -119 | 3
CC(=O)N/N=C\c1cccc(OC/C=C/c2ccccc2)c1 | -17 | -71 | 38 | nt | 6
COc1ccccc1C(=O)Nc1ccc(NC(=O)c2ccco2)cn1 | -43 | -33 | 64* | -29 | 1
SMILES | Jurkat NFkB inh | 697 NFkB inh | esBAF inh | Gli-Sufu block | SMARCA2 act
CCOc1ccc(Nc2ccnc3cc(Cl)ccc23)cc1 | 3 | 30 | 5 | 16 | 0
CCN(CC)C(=O)c1ccc2nc3ccccc3nc2c1 | -10 | -11 | nt | -10 | 3
CC(=O)c1sc(NC(=O)c2ccc(Cl)cc2)nc1C | -67 | -103 | 51* | -40 | 0
CC(C)NC(=O)N(C)C[C@@H]1Oc2ccc(NS(=O)(=O)c3ccccc3)cc2CC(=O)N([C@@H](C)CO)C[C@H]1C | nt | nt | 1 | nt | nt
Cc1noc(C)c1S(=O)(=O)Nc1ccc2c(c1)C(=O)N([C@H](C)CO)C[C@@H](C)[C@H](CN(C)C(=O)C1CCCCC1)OCCCC[C@@H](C)O2 | nt | nt | 3 | nt | nt
CCCCN1C(=O)C(CC(=O)NCCCN(C)C)CC(C(=O)N(CC)CC)=C1C (stereo not drawn) | nt | nt | 1 | nt | -3
COCCCNC1=C(Cl)C(=O)c2ccccc2C1=O | 15 | 6 | nt | 8 | 1
COc1ccc(Nc2nccc(-c3ccc(C#N)cc3)n2)cc1 | -4 | 15 | -4 | -2 | -3
COc1ccc(-n2c(N)c(C(=O)NCc3ccco3)c3nc4ccccc4nc32)cc1OC | 26 | -2 | 2 | 4 | 8.4*
Cc1ccc(Cn2ccc(-c3cnc(-c4ccccc4)s3)n2)cc1 | -34 | -74 | 79* | -64 | 1
CCOC(=O)c1cnn(-c2cc(Oc3ccccc3)ncn2)c1N | -27 | -27 | 16 | 2 | -1
COc1ccc(NC(=O)N2C[C@@H](O)COC[C@@H]3O[C@H](CC(=O)NC4Cc5ccccc5C4)CC[C@H]32)cc1 | nt | nt | -1 | nt | nt
Cc1cc(NC(=S)NC(=O)C2CC2)ccc1Br | -51 | -43 | 64* | -34 | 7
O=C(NC1CCC1)[C@@H]1[C@@H](CO)[C@@H]2Cn3c(ccc(-c4ccccc4F)c3=O)[C@@H]2N1Cc1ccncc1 | nt | nt | 3 | nt | nt
Fc1cnc(N2CCc3ccccc32)nc1N1CCc2ccccc21 | -65 | -1 | 47* | -55 | 1
Clc1ccc(OCc2noc(-c3ccsc3)n2)c(Cl)c1 | -102 | -157 | 64* | -94 | 7
CC1CCC(C(C)C)C(OC(=O)Cn2c(-c3ccc(F)cc3)[n+](C)c3ccccc32)C1 (stereo not drawn) | 37 | -106 | nt | 81* | -5
N/C(=N\OC(=O)c1ccc(F)cc1)c1ccc(Br)cc1 | -81 | -84 | 56* | -54 | 2
CCOC(=O)/C(=N\Nc1ccc(OC)cc1)c1csc(Nc2ccccc2)n1 | -12 | -10 | nt | -1 | 7.8*
Clc1nc2ccccc2cc1-c1nnn(-c2ccccc2Br)n1 | -19 | -73 | 41* | -45 | 4
C[C@@H]1CN([C@@H](C)CO)S(=O)(=O)c2ccc(-c3cccnc3)cc2O[C@@H]1CN(C)Cc1ccncc1 | nt | nt | 4 | nt | nt
COc1ccc(-c2cnc3c(c2)C(=O)N([C@H](C)CO)C[C@H](C)[C@@H](CN(C)C(=O)Cc2ccccn2)O3)cc1 | nt | nt | -6 | nt | nt
CNS(=O)(=O)c1ccc(NCC2COc3ccccc3O2)c([N+](=O)[O-])c1 (stereo not drawn) | -23 | -4 | 44* | -15 | 2
CCCC(=O)Nc1ccc2c(c1)OC[C@@H](C)N(CCc1ccccc1)C[C@@H](C)[C@@H](OC)CN(C)C2=O | nt | nt | -4 | nt | nt
Cc1ccc(/C(N)=N/OC(=O)c2ccc(F)cc2)cc1 | -95 | -100 | 22 | -68 | 7.8*
SMILES | Jurkat NFkB inh | 697 NFkB inh | esBAF inh | Gli-Sufu block | SMARCA2 act
CC(C)NC(=O)Nc1ccc2c(c1)CC(=O)N([C@H](C)CO)C[C@@H](C)[C@H](CN(C)C)O2 | nt | nt | -4 | nt | nt
COc1ccc(S(=O)(=O)N(C)C[C@H]2Oc3c(NC(=O)Nc4ccc(C(F)(F)F)cc4)cccc3C(=O)N([C@H](C)CO)C[C@H]2C)cc1 | nt | nt | 13 | nt | nt
Cc1ccccc1CNC(=O)CCCC(=O)n1nc(C)c2ccccc21 | 4 | -15 | -11 | -6 | -1
Oc1c(CN2CCN(c3ccccn3)CC2)cc(Cl)c2cccnc12 | 34 | -58 | nt | 71* | nt
C[n+]1ccccc1/C=C/c1ccc2ncccc2c1 | -6 | -12 | 71* | 9 | -1
CC(=O)c1cccc(NC(=O)c2ccc(-c3ccccc3[N+](=O)[O-])o2)c1 | -123 | -131 | 103* | 15 | 2

Source: PubChem BioAssay
